# According to PubChem BioAssay (Tox21):
# A number with no mark means an inactive call. Records with an inconclusive call do not appear. Entries that show only a call come without a potency. Activity calls are given as the source filed them. Unless noted, the call rests on the fitted dose curve; in most records, active means well fitted curve in the direction sought with a large enough effect in the repeat runs; inconclusive means weak or mixed curves; inactive means no such curve, though single readings can be large; an effect the other way counts as inactive or inconclusive.
# Experiments:
# [1] = qHTS assay for small molecule agonists of the p53 signaling pathway (AID 651631; calls by dose curve; further: nearly all actives have a fitted effect of over 15% in size)
# Summary of the method: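 Testing took place in human colorectal HCT-116 cells with stable p53RE-driven beta-lactamase. After 16 h of compound exposure at 37 °C, a FRET substrate was added and fluorescence recorded 2 h later.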
# [2] = qHTS assay for small molecules that induce genotoxicity in human embryonic kidney cells expressing luciferase-tagged ATAD5 (AID 651632); further: nearly all actives have a fitted effect of over 15% in size
# Summary of the method: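 Increased luciferase signal from ATAD5-tagged reporter cells indicates DNA-damage-driven ATAD5 induction. HEK293T cells are treated for 16 hr at 37C before detection with Amplite.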
# [3] = qHTS assay for small molecule agonists of the p53 signaling pathway - cell viability (AID 651633; calls by dose curve; further: nearly all actives have a fitted effect of over 30% in size)
# Summary of the method: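 Viability counter-read: CellTiter-Glo luminescence (30 min, room temperature) in the same p53RE-bla plates. These plates had been exposed to compounds for 16 h at 37 C.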
# [4] = qHTS assay for small molecules that induce genotoxicity in human embryonic kidney cells expressing luciferase-tagged ATAD5 - cell viability (AID 651634; calls by dose curve; further: nearly all actives have a fitted effect of over 25% in size; further: potency means the concentration at half of the fitted maximal effect)
# Summary of the method: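 Cytotoxicity counterscreen in HEK293T cells bearing an ATAD5-luciferase reporter: live-cell protease activity measured by CellTiter-Fluor fluorescence after 15.5 hr compound exposure.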
# [5] = qHTS assay for small molecule disruptors of the mitochondrial membrane potential - cell viability (AID 720634; calls by dose curve;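 further: human HepG2 liver cancer cells; nearly all actives have a fitted effect of over 20% in size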)
# Summary of the method: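 After overnight attachment at 37 C, HepG2 cells received compound or DMSO vehicle for 1 hr. Viability is then taken from ATP-driven luminescence following a 30 min room-temperature CellTiter-Glo step.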
# [6] = qHTS assay for small molecule disruptors of the mitochondrial membrane potential (AID 720635)
# Summary of the method: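 Mitochondrial membrane potential tracked with Mito-MPS dye, red aggregates (ex 540/em 590 nm) against green monomers (ex 490/em 535 nm). Compound treatment 1 hr at 37C, dye 30 min in HepG2.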
# [7] = qHTS assay to test for compound auto fluorescence at 590 nm (red) in HepG2 cells (AID 720674); further: potency means the concentration at half of the fitted maximal effect
# Summary of the method: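 Red autofluorescence (Ex/Em 540/590 nm, Rose Bengal sodium equivalents) was measured in HepG2 cells, 2,000 per well in MEM plus 10% FBS, plated overnight at 37 C. Readings were taken 1 hr after adding 23 nL compound or DMSO, at 37 C and 5% CO2.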
# [8] = qHTS assay to test for compound auto fluorescence at 535 nm (green) in HepG2 cells (AID 720675); further: potency means the concentration at half of the fitted maximal effect
# [9] = qHTS assay to test for compound auto fluorescence at 460 nm (blue) in HEK293 cells (AID 720678)
# Summary of the method: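 Auto fluorescence in the blue band was quantified as triamterene equivalency. HEK293 cells were seeded at 2,000/well, dosed after a 4-5 hr attachment, and kept overnight at 37C before the 405/460 nm reading.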
# [10] = qHTS assay to test for compound auto fluorescence at 590 nm (red) in HEK293 cells (AID 720679); further: potency means the concentration at half of the fitted maximal effect
# Summary of the method: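 Autofluorescence equivalency to Rose Bengal sodium, 540/590nm, in HEK293 cells exposed overnight to 23 nL compound per well.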
# [11] = qHTS assay to test for compound auto fluorescence at 535 nm (green) in HEK293 cells (AID 720680)
# [12] = qHTS assay to test for compound auto fluorescence at 460 nm (blue) in HEK293 cell free culture (AID 720681)
# Summary of the method: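 Blue fluorescence (Ex 405/Em 460 nm, triamterene-equivalent) was read immediately after pin transfer of compound or DMSO into medium (DMEM, 10% FBS) without cells.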
# [13] = qHTS assay to test for compound auto fluorescence at 590 nm (red) in HEK293 cell free culture (AID 720683); further: potency means the concentration at half of the fitted maximal effect
# Summary of the method: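 Red-channel autofluorescence of compounds in culture medium (DMEM, 10% FBS), no cells, measured at 540/590 nm. Rose Bengal sodium is the reference fluorophore for equivalence.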
# [14] = qHTS assay to test for compound auto fluorescence at 590 nm (red) in HepG2 cell free culture (AID 720684); further: potency means the concentration at half of the fitted maximal effect
# Summary of the method: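 Plate contents were MEM with 10% FBS plus test compound or DMSO, no cells. Fluorescence was recorded with 540 nm excitation and 590 nm emission.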
# [15] = qHTS assay to test for compound auto fluorescence at 460 nm (blue) in HepG2 cell free culture (AID 720685)
# Summary of the method: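 Compound (23 nL) or DMSO pinned into cell-free MEM with 10% FBS; blue fluorescence read at 405/460 nm excitation/emission, expressed as auto-fluorescence equivalency to triamterene.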
# [16] = qHTS assay to test for compound auto fluorescence at 535 nm (green) in HepG2 cell free culture (AID 720686); further: potency means the concentration at half of the fitted maximal effect
# [17] = qHTS assay to test for compound auto fluorescence at 460 nm (blue) in HepG2 cells (AID 720687)
# Summary of the method: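 Blue-channel autofluorescence (Ex/Em 405/460 nm, triamterene-equivalent) was measured after 1 hr compound exposure at 37 C, 5% CO2. Cells were HepG2, plated overnight at 37 C in MEM plus 10% FBS.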
# [18] = qHTS assay to test for compound auto fluorescence at 535 nm (green) in HEK293 cell free culture (AID 720682)
# Summary of the method: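 DMEM + 10% FBS, cell-free; cpd or DMSO pinned in; Ex485/Em535 read; output as fluorescein-equivalent signal.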
# [19] = biological target: Glucocorticoid receptor (Homo sapiens) (UniProt P04150); assay: qHTS assay to identify small molecule antagonists of the glucocorticoid receptor (GR) signaling pathway (AID 720692; active means well fitted inhibition curve with a large enough effect in the signal ratio in the repeat runs, not every such curve was filed as active; the % refers to the signal ratio)
# Summary of the method: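 Cells plated, rested 4 h at 37 C/5% CO2; compounds in DMSO pin-transferred; dexamethasone added to 5 nM final; 18 h at 37 C; B/G FRET substrate added, 2 h room temperature; fluorescence measured.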
# [20] = biological target: Glucocorticoid receptor (Homo sapiens) (UniProt P04150); assay: qHTS assay to identify small molecule agonists of the glucocorticoid receptor (GR) signaling pathway (AID 720691; active means well fitted activation curve with a large enough effect in the signal ratio in the repeat runs, not every such curve was filed as active; the % refers to the signal ratio); settings: GR-bla HeLa, beta-lactamase reporter ratio, 18 h; activation: at 62.4 µM (top of the series) unless noted
# Summary of the method: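 Agonist mode in a HeLa line carrying a GRE-controlled beta-lactamase reporter. Compounds act for 18 h at 37 C before a 2 h room-temperature FRET substrate step and fluorescence reading.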
# Tags describe the fitted curve by direction and shape or compound fluorescence and quenching.
# Sequence of Glucocorticoid receptor (Homo sapiens) (P04150 whole entry, looked up): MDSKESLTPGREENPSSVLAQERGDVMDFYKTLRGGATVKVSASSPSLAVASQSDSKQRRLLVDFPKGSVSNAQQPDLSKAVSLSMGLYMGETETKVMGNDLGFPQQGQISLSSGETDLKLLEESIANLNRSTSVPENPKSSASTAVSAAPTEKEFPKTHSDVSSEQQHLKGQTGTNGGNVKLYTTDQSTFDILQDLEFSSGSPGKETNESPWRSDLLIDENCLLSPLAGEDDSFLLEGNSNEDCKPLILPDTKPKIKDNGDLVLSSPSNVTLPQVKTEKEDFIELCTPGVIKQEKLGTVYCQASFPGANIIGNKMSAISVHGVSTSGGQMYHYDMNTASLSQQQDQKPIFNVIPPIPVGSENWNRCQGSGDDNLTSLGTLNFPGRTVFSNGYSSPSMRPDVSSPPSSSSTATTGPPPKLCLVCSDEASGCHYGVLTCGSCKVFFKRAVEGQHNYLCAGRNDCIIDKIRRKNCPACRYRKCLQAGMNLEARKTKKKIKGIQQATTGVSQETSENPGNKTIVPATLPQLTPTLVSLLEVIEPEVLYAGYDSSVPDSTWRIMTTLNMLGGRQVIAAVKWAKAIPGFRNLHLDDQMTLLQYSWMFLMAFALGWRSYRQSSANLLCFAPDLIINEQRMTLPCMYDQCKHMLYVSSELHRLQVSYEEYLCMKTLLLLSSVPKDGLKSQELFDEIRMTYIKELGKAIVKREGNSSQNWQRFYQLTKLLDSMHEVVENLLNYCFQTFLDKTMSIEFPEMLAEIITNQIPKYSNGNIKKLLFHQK
smiles,measurement,setting,value
COc1ccc(C(=O)N2CCN(CC(=O)N3CCOCC3)CC2)cc1,Potency,[1],inactive
same,Potency,[2],inactive
same,Potency,[3],inactive
same,Potency,[4],inactive
same,Potency,[5],inactive
same,Potency,[6],inactive
same,Potency,[7],inactive
same,Potency,[8],inactive
same,outcome,[9],inactive
same,Potency,[10],inactive
same,outcome,[11],inactive
same,outcome,[12],inactive
same,Potency,[13],inactive
same,Potency,[14],inactive
same,outcome,[15],inactive
same,Potency,[16],inactive
same,outcome,[17],inactive
C/C=C/C(=O)CC,activation,[1],-0.927% [at 18 µM]
same,activation,[2],0.488% [at 17.9 µM]
same,"activity change, negative = cytotoxicity",[3],-24.4% [at 17.9 µM]
same,"activity, negative = cytotoxicity",[4],-7.15% [at 17.9 µM]
same,"activity change, negative = cytotoxicity",[5],4.97% [at 17.9 µM]
same,"ratio activity, negative = MMP loss",[6],2.87% [at 17.9 µM]
same,"fluorescence, relative to Rose Bengal",[7],-0.234% [at 18.6 µM]
same,"fluorescence, % of fluorescein control",[8],0.0122% [at 18.6 µM]
same,"fluorescence, % of triamterene",[9],-0.166% [at 18.6 µM]
same,"fluorescence, % of fluorescent control",[10],-0.535% [at 18.6 µM]
same,"fluorescence, % of fluorescein",[11],0.0426% [at 18.6 µM]
same,"fluorescence, % of fluorescent control",[12],0.0584% [at 18.6 µM]
same,activity change,[18],0.0169% [at 18.6 µM]
same,"fluorescence, % of fluorescent control",[13],-0.144% [at 18.6 µM]
same,"fluorescence, % of Rose Bengal",[14],0.0791% [at 18.6 µM]
same,"fluorescence, % of fluorescent control",[15],-0.0097% [at 18.6 µM]
same,"fluorescence, % of fluorescein control",[16],-0.0146% [at 18.6 µM]
same,"fluorescence, % of fluorescent control",[17],-0.0002% [at 18.6 µM]
same,Potency,[19],inactive
CC(COCCO)OCCO (stereo unspecified),Potency,[1],inactive
same,Potency,[2],inactive
same,Potency,[3],inactive
same,Potency,[4],inactive
same,Potency,[5],inactive
same,Potency,[7],inactive
same,Potency,[8],inactive
same,outcome,[9],inactive
same,Potency,[10],inactive
same,outcome,[11],inactive
same,outcome,[12],inactive
same,outcome,[18],inactive
same,Potency,[13],inactive
same,Potency,[14],inactive
same,outcome,[15],inactive
same,Potency,[16],inactive
same,outcome,[17],inactive
COc1cc2nc(N3CCN(C(=O)C4COc5ccccc5O4)CC3)nc(N)c2cc1OC (stereo unspecified),Potency,[1],inactive
same,Potency,[2],inactive
same,Potency,[3],inactive
same,Potency,[4],inactive
same,Potency,[6],inactive
same,Potency,[7],inactive
same,Potency,[8],inactive
same,outcome,[9],inactive
same,Potency,[10],inactive
same,outcome,[11],inactive
same,outcome,[12],inactive
same,outcome,[18],inactive
same,Potency,[13],inactive
same,Potency,[14],inactive
same,Potency,[16],inactive
same,outcome,[17],inactive
CCCCCCCCCOS(=O)(=O)O,Potency,[1],inactive
same,Potency,[2],inactive
same,Potency,[3],inactive
same,Potency,[4],inactive
same,Potency,[5],inactive
same,Potency,[7],inactive
same,Potency,[8],inactive
same,outcome,[9],inactive
same,Potency,[10],inactive
same,outcome,[11],inactive
same,outcome,[12],inactive
same,outcome,[18],inactive
same,Potency,[13],inactive
same,Potency,[14],inactive
same,Potency,[16],inactive
same,outcome,[17],inactive
CCCCCCCN,Potency,[1],inactive
same,Potency,[2],inactive
same,Potency,[3],inactive
same,Potency,[4],inactive
same,Potency,[5],inactive
same,Potency,[7],inactive
same,Potency,[8],inactive
same,outcome,[9],inactive
same,Potency,[10],inactive
same,outcome,[11],inactive
same,outcome,[12],inactive
same,outcome,[18],inactive
same,Potency,[13],inactive
same,Potency,[14],inactive
same,outcome,[15],inactive
same,outcome,[17],inactive
same,Potency,[20],inactive
same,Potency,[19],inactive
CCN(CC)c1ccc2c(-c3ccccc3C(=O)O)c3ccc(=[N+](CC)CC)cc-3oc2c1,Potency,[1],inactive
same,Potency,[2],inactive
same,Potency,[3],inactive
same,Potency,[4],21700 nM (active)
same,Potency,[7],1000 nM (active)
same,Potency,[8],31600 nM (active)
same,outcome,[9],inactive
same,Potency,[10],1120 nM [fluorescent] (active)
same,outcome,[12],inactive
same,Potency,[13],2000 nM [fluorescent] (active)
same,Potency,[14],1120 nM [fluorescent] (active)
same,Potency,[16],31600 nM [fluorescent] (active)
same,outcome,[17],inactive
